{"source": "PubChem BioAssay (Tox21)", "note": "Inconclusive results are not listed. Unmarked numbers belong to inactive results. Calls of active or inactive are those of the source. The call rests on the fitted dose curve; in most records, active means well fitted cell-killing curve with a large enough effect in the repeat runs; inconclusive means weak or mixed curves, or effect the other way; inactive means no such curve, though single readings can be large or run the other way. On the % scale 0 is the no-effect control and ±100 the full control effect.", "data": [{"assay": "qHTS assay to identify small molecule antagonists of the retinoid-related orphan receptor gamma (ROR-gamma) signaling pathway - cell viability counter screen (AID 1159520); further: nearly all actives have a fitted effect of over 50% in size", "conditions": "Tet-on RORgamma CHO cells viability, ATP luminescence, 16 h; series mostly up to 92.4 µM", "excerpt": "U.S. Tox21 Program National Center for Advancing Translational Sciences [NCATS] NIH Chemical Genomics Center [NCGC] U.S. Environmental Protection Agency [EPA] National Institutes of Environmental Health Sciences [NIEHS] National Toxicology Program [NTP] U.S. Food and Drug Administration [FDA] Tox21 Assay Overview: Nuclear steroid hormone receptors are involved in many biological processes including inflammatory responses, cell proliferation, and apoptosis. Environmental factors or compounds disrupting these nuclear receptor pathways and gene expression may promote susceptibility to immunotoxicants and autoimmune diseases. One important group of these expression factors are the retinoid-related orphan receptors. To assess compounds that may interfere with the retinoid-related orphan receptor gamma (ROR-gamma) transcription factor, a cell-based luciferase assay was used. The CHO cell-based assay utilizes a TET-inducible ROR expression factor and ROR response element-LUC reporter gene. Reporter gene activity was induced using Doxycycline Hyclate and measured after 16 hr incubation. Tet-on ROR gamma CHO cells were used to screen against the Tox21 10K compound library for cytotoxicity by measuring the viability of the cells based on the quantitation of the ATP.\nTox21 Assay Protocol Summary: Tet-on ROR gamma CHO cells were dispensed at 1,000 cells in 4 uL of culture medium per well into white wall/solid bottom 1536-well plates using a Multidrop Combi (Thermo Scientific, Waltham, MA) dispenser. Following incubation at 37 C and 5% CO2 for 4 hr, 23 nL of compounds dissolved in DMSO, positive controls or DMSO only were transferred by a Pintool station (Kalypsys, San Diego, CA) and after 2 hr incubation at 37 C, one ul of 1 uM (final concentration) of Doxycycline Hyclate was added to all the wells by using a Flying Reagent Dispenser (FRD) (Aurora Discovery, San Diego, CA). After 16 hr incubation at 37 C and 5% CO2, 5 uL of CellTiter-Glo reagent (Promega Corporation, Madison, WI) was added to each assay plate using FRD. After 30 min incubation at room temperature, luminescence was quantified on a ViewLux plate reader (Perkin Elmer, Waltham, MA).", "values": [{"smiles": "CC(=O)CC(C)(C)C1CCCCC1", "outcome": "inactive"}, {"smiles": "O=C(CCCN1CCC(O)(c2cccc(C(F)(F)F)c2)CC1)c1ccc(F)cc1", "outcome": "inactive"}, {"smiles": "CC/C=C\\CC/C=C/C(OCC)OCC", "outcome": "inactive"}, {"smiles": "O=c1[nH]c(=O)n([C@H]2C[C@H](O)[C@@H](CO)O2)cc1I", "outcome": "inactive"}, {"smiles": "O=C(CCCN1CCN(c2ccccn2)CC1)c1ccc(F)cc1", "outcome": "inactive"}, {"smiles": "CCCCCSCCCCC", "outcome": "inactive"}, {"smiles": "CC(C(=O)O)c1ccc(CC2CCCC2=O)cc1", "note": "(stereo not given)", "outcome": "inactive"}, {"smiles": "C[C@@H]1CCN(C(=O)[C@H](CCCN=C(N)N)NS(=O)(=O)c2cccc3c2NC[C@H](C)C3)[C@@H](C(=O)O)C1", "outcome": "inactive"}, {"smiles": "Nc1cc(=O)[nH]c(N)n1", "outcome": "inactive"}, {"smiles": "C=COCC1CCC(CO)CC1", "note": "(stereo not given)", "outcome": "inactive"}, {"smiles": "OC[C@]1(O)OC[C@@H](O)[C@H](O)[C@@H]1O", "outcome": "inactive"}, {"smiles": "OC(CCN1CCCCC1)(c1ccccc1)C1CC2C=CC1C2", "note": "(stereo not given)", "outcome": "inactive"}, {"smiles": "NCCCNCCSP(=O)(O)O", "activity, negative = cytotoxicity": "4.74% [at 8.39 µM]"}, {"smiles": "COC(=O)c1ccc(C)cc1C1=NC(C)(C(C)C)C(=O)N1", "note": "(stereo not given)", "outcome": "inactive"}, {"smiles": "Cc1cc2c(cc1S(N)(=O)=O)S(=O)(=O)CCC2", "outcome": "inactive"}, {"smiles": "N[C@H]1CN(c2c(F)cc3c(=O)c(C(=O)O)cn(C4C[C@H]4F)c3c2Cl)CC12CC2", "note": "(stereo not given in full)", "outcome": "inactive"}, {"smiles": "CCOC(=O)CC(C)=O", "outcome": "inactive"}, {"smiles": "c1ccc(CC2=NCCN2)cc1", "outcome": "inactive"}, {"smiles": "C[N+](C)(C)CCCCCC[N+](C)(C)C", "outcome": "inactive"}, {"smiles": "CCC(=O)OC(C)c1ccccc1", "note": "(stereo not given)", "outcome": "inactive"}, {"smiles": "C[C@H](NC(CCc1ccccc1)C(=O)O)C(=O)N1CCC[C@H]1C(=O)O", "note": "(stereo not given in full)", "outcome": "inactive"}, {"smiles": "CC[N+](C)(C)c1cccc(O)c1", "outcome": "inactive"}, {"smiles": "NS(=O)(=O)c1ccc(C(=O)O)cc1", "outcome": "inactive"}, {"smiles": "CN1N=C(C(N)=O)CCC1=O", "outcome": "inactive"}, {"smiles": "CCC(C)S", "note": "(stereo not given)", "activity, negative = cytotoxicity": "-0.272% [at 3.27 µM]"}, {"smiles": "COc1nc(N)nc2c1ncn2[C@@H]1O[C@H](CO)[C@@H](O)[C@@H]1O", "outcome": "inactive"}, {"smiles": "NS(=O)(=O)c1cc(C(=O)O)cc(N2CCCC2)c1Oc1ccccc1", "outcome": "inactive"}, {"smiles": "NC(=O)Nc1ccccc1", "outcome": "inactive"}, {"smiles": "Brc1c(NC2=NCCN2)ccc2nccnc12", "outcome": "inactive"}, {"smiles": "COC(=O)NN", "outcome": "inactive"}, {"smiles": "COC(=O)[C@@H](N)Cc1ccc(O)c(O)c1", "outcome": "inactive"}, {"smiles": "CC(=O)Nc1ccc(S(N)(=O)=O)cc1", "outcome": "inactive"}, {"smiles": "CN(C(=O)c1c(O)c2ccccc2n(C)c1=O)c1ccccc1", "outcome": "inactive"}, {"smiles": "C/C=C(\\C)C#N", "outcome": "inactive"}, {"smiles": "C=C1CC[C@H]2C[C@@H]1C2(C)C", "outcome": "inactive"}, {"smiles": "O=C(O)CCCl", "outcome": "inactive"}, {"smiles": "O=C1CCCC(=O)C1", "outcome": "inactive"}, {"smiles": "Cc1cccc(C)c1NC(=O)C(C)N", "note": "(stereo not given)", "outcome": "inactive"}, {"smiles": "CCOC(=O)c1cccc(N)c1", "outcome": "inactive"}, {"smiles": "O=C(O)c1ccccc1OP(=O)(O)O", "outcome": "inactive"}]}]}
